# According to PubChem BioAssay (NCATS):
# Results filed as inconclusive are left out. Where a call stands in place of a potency, no number is given. Activity calls are given as the source filed them. Calls come from the whole dose curve.
# Test: Primary qHTS for inhibitors of MERS-S pseudo-typed particle cell entry (AID 1479149); note: nearly all actives have a fitted effect of over 60% in size; note: potency is the fitted concentration of half-maximal effect
# Details: MERS-S pseudotyped particle entry, luciferase; series mostly up to 57.1 µM
row,SMILES,Potency
1,CN(C)c1cc(NC(=O)CNC(C)(C)C)c(O)c2c1C[C@@H]1C[C@H]3[C@H](N(C)C)C(=O)C(C(N)=O)=C(O)[C@@]3(O)C(=O)C1=C2O,inactive
2,CC(S)C(=O)NCC(=O)O (centres undefined),inactive
3,CO[C@H]1C=CO[C@@]2(C)Oc3c(C)c(O)c4c(O)c(c(/C=N/N5CCN(C)CC5)c(O)c4c3C2=O)NC(=O)/C(C)=C\C=C[C@H](C)[C@H](O)[C@@H](C)[C@@H](O)[C@@H](C)[C@H](OC(C)=O)[C@@H]1C,inactive
4,CN(N=O)C(=O)N[C@@H]1[C@@H](O)[C@H](O)[C@@H](CO)O[C@@H]1O,inactive
5,O=C(O)CCNC(=O)c1ccc(N=Nc2ccc(O)c(C(=O)O)c2)cc1,inactive
6,CC(C)NCC(O)COc1ccc(CCOCC2CC2)cc1 (centres undefined),inactive
7,Nc1nc2c(ncn2COCCO)c(=O)[nH]1,inactive
8,C[n+]1ccccc1/C=N/O,inactive
9,Cn1cc[nH]c1=S,inactive
10,NS(=O)(=O)Cc1noc2ccccc12,inactive
11,CC(C)(C)NC(=O)[C@@H]1CN(Cc2cccnc2)CCN1C[C@@H](O)C[C@@H](Cc1ccccc1)C(=O)N[C@H]1c2ccccc2C[C@H]1O,inactive
12,O=NN(CCCl)C(=O)NCCCl,inactive
13,CN(C)c1nc(N(C)C)nc(N(C)C)n1,inactive
14,C[C@H]1[C@H](NC(=O)/C(=N/OC(C)(C)C(=O)O)c2csc(N)n2)C(=O)N1S(=O)(=O)O (stereo in doubt),inactive
15,CCN(CC)C(=O)N[C@@H]1C=C2c3cccc4[nH]cc(c34)C[C@@H]2N(C)C1,inactive
16,O=C(O)P(=O)(O)O,inactive
17,CN(CCOc1ccc(NS(C)(=O)=O)cc1)CCc1ccc(NS(C)(=O)=O)cc1,inactive
18,Cc1ccc(C)c(OCCCC(C)(C)C(=O)O)c1,inactive
19,CNC1(C)C2CCC(C2)C1(C)C (centres undefined),inactive

row,SMILES,Potency
1,Cc1cccc(Nc2ccncc2S(=O)(=O)NC(=O)NC(C)C)c1,inactive
2,CC1Cc2ccccc2N1NC(=O)c1ccc(Cl)c(S(N)(=O)=O)c1 (centres undefined),inactive
3,CCCCC1=NC2(CCCC2)C(=O)N1Cc1ccc(-c2ccccc2-c2nn[nH]n2)cc1,inactive
4,CCN(CC)CCNC(=O)c1cc(Cl)c(N)cc1OC,inactive
5,Nc1nc(F)nc2c1ncn2[C@@H]1O[C@H](CO)[C@@H](O)[C@@H]1O,inactive
6,O=c1n(CCCN2CCN(c3cccc(Cl)c3)CC2)nc2ccccn12,inactive
7,Oc1ccc(C2CNCCc3c2cc(O)c(O)c3Cl)cc1 (centres undefined),inactive
8,CCc1c2c(nc3ccc(OC(=O)N4CCC(N5CCCCC5)CC4)cc13)-c1cc3c(c(=O)n1C2)COC(=O)[C@]3(O)CC,10 µM (active)
9,N[C@@H]1CONC1=O,inactive
10,NC(=O)OCC(COC(N)=O)c1ccccc1,inactive
11,Nc1nnc(-c2cccc(Cl)c2Cl)c(N)n1,inactive
12,CC(=O)N[C@@H](CS)C(=O)O,inactive
13,O=C(O)c1cn(C2CC2)c2cc(N3CCNCC3)c(F)cc2c1=O,inactive
14,CCCCCOC(=O)Nc1nc(=O)n([C@@H]2O[C@H](C)[C@@H](O)[C@H]2O)cc1F,inactive
15,O=C1NC(c2ccccc2)(c2ccccc2)C(=O)N1COP(=O)(O)O,inactive
16,O=C1OCCN1/N=C/c1ccc([N+](=O)[O-])o1,inactive
17,NCCC(O)(P(=O)(O)O)P(=O)(O)O,inactive
18,CN(C)/N=N/c1nc[nH]c1C(N)=O,inactive

# Test: Primary qHTS for Vero E6 cytotoxicity: counterscreen for inhibitors of SARS-S pseudo-typed particle cell entry (AID 1479150)
# Details: cell viability; series mostly up to 57.1 µM
row,SMILES,Potency
1,CN(C)c1cc(NC(=O)CNC(C)(C)C)c(O)c2c1C[C@@H]1C[C@H]3[C@H](N(C)C)C(=O)C(C(N)=O)=C(O)[C@@]3(O)C(=O)C1=C2O,inactive
2,CC(S)C(=O)NCC(=O)O (centres undefined),inactive
3,CO[C@H]1C=CO[C@@]2(C)Oc3c(C)c(O)c4c(O)c(c(/C=N/N5CCN(C)CC5)c(O)c4c3C2=O)NC(=O)/C(C)=C\C=C[C@H](C)[C@H](O)[C@@H](C)[C@@H](O)[C@@H](C)[C@H](OC(C)=O)[C@@H]1C,inactive
4,CN(N=O)C(=O)N[C@@H]1[C@@H](O)[C@H](O)[C@@H](CO)O[C@@H]1O,inactive
5,O=C(O)CCNC(=O)c1ccc(N=Nc2ccc(O)c(C(=O)O)c2)cc1,inactive
6,CC(C)NCC(O)COc1ccc(CCOCC2CC2)cc1 (centres undefined),inactive
7,Nc1nc2c(ncn2COCCO)c(=O)[nH]1,inactive
8,C[n+]1ccccc1/C=N/O,inactive
9,Cn1cc[nH]c1=S,inactive
10,NS(=O)(=O)Cc1noc2ccccc12,inactive
11,CC(C)(C)NC(=O)[C@@H]1CN(Cc2cccnc2)CCN1C[C@@H](O)C[C@@H](Cc1ccccc1)C(=O)N[C@H]1c2ccccc2C[C@H]1O,inactive
12,O=NN(CCCl)C(=O)NCCCl,inactive
13,CN(C)c1nc(N(C)C)nc(N(C)C)n1,inactive
14,C[C@H]1[C@H](NC(=O)/C(=N/OC(C)(C)C(=O)O)c2csc(N)n2)C(=O)N1S(=O)(=O)O (stereo in doubt),inactive
15,CCN(CC)C(=O)N[C@@H]1C=C2c3cccc4[nH]cc(c34)C[C@@H]2N(C)C1,inactive
16,O=C(O)P(=O)(O)O,inactive
17,CN(CCOc1ccc(NS(C)(=O)=O)cc1)CCc1ccc(NS(C)(=O)=O)cc1,inactive
18,Cc1ccc(C)c(OCCCC(C)(C)C(=O)O)c1,inactive
19,CNC1(C)C2CCC(C2)C1(C)C (centres undefined),inactive

row,SMILES,Potency
1,Cc1cccc(Nc2ccncc2S(=O)(=O)NC(=O)NC(C)C)c1,inactive
2,CC1Cc2ccccc2N1NC(=O)c1ccc(Cl)c(S(N)(=O)=O)c1 (centres undefined),inactive
3,CCCCC1=NC2(CCCC2)C(=O)N1Cc1ccc(-c2ccccc2-c2nn[nH]n2)cc1,inactive
4,CCN(CC)CCNC(=O)c1cc(Cl)c(N)cc1OC,inactive
5,Nc1nc(F)nc2c1ncn2[C@@H]1O[C@H](CO)[C@@H](O)[C@@H]1O,inactive
6,O=c1n(CCCN2CCN(c3cccc(Cl)c3)CC2)nc2ccccn12,inactive
7,Oc1ccc(C2CNCCc3c2cc(O)c(O)c3Cl)cc1 (centres undefined),inactive
8,CCc1c2c(nc3ccc(OC(=O)N4CCC(N5CCCCC5)CC4)cc13)-c1cc3c(c(=O)n1C2)COC(=O)[C@]3(O)CC,inactive
9,N[C@@H]1CONC1=O,inactive
10,NC(=O)OCC(COC(N)=O)c1ccccc1,inactive
11,Nc1nnc(-c2cccc(Cl)c2Cl)c(N)n1,inactive
12,CC(=O)N[C@@H](CS)C(=O)O,inactive
13,O=C(O)c1cn(C2CC2)c2cc(N3CCNCC3)c(F)cc2c1=O,inactive
14,CCCCCOC(=O)Nc1nc(=O)n([C@@H]2O[C@H](C)[C@@H](O)[C@H]2O)cc1F,inactive
15,O=C1NC(c2ccccc2)(c2ccccc2)C(=O)N1COP(=O)(O)O,inactive
16,O=C1OCCN1/N=C/c1ccc([N+](=O)[O-])o1,inactive
17,NCCC(O)(P(=O)(O)O)P(=O)(O)O,inactive
18,CN(C)/N=N/c1nc[nH]c1C(N)=O,inactive
